# Measured values from PubChem BioAssay (Tox21).
# Several values for one entry are separate records, joined by “and”; a condition that tells them apart may be missing. Equal entries are not always repeated. Results filed as inconclusive are left out. A call without a number means that no potency is given here. Activity calls are given as the source filed them. The call rests on the fitted dose curve; in most records, active means well fitted cell-killing curve with a large enough effect in the repeat runs; inconclusive means weak or mixed curves, or effect the other way; inactive means flat fitted curve, though single readings scatter. Residues, ends and D or L forms follow the SMILES beside them.
# Assay: Caspase-3/7 induction in HepG2 cells by small molecules, qHTS cell viability counter screen (AID 1346981); further: nearly all actives have a fitted effect of over 30% in size
# Conditions: CellTiter-Fluor fluorescence, 17 h; series mostly up to 92.4 µM; activity change, negative = cytotoxicity: at the top concentration
# Excerpt: U.S. Tox21 Program National Center for Advancing Translational Sciences [NCATS] NIH Chemical Genomics Center [NCGC] U.S. Environmental Protection Agency [EPA] National Institutes of Environmental Health Sciences [NIEHS] National Toxicology Program [NTP] U.S. Food and Drug Administration [FDA] Tox21 Assay Overview: Apoptosis is a process of programmed cell death and plays a central role in the development of multicellular organisms. It is a highly regulated process and induces cell death by activating caspases, which are the members of cysteine aspartic acid-specific protease (caspase) family. Caspases involved in apoptosis are classified by their mechanism of action as initiator caspases (caspase-2, -8, -9 and -10) and executioner caspases (caspase-3, -6, and -7). Inhibition of apoptosis results in number of cancers, autoimmune diseases, inflammatory diseases and viral infection. To identify small molecule compounds that induce apoptosis, a homogeneous, luminescent Caspase-Glo 3/7 assay was used. Wild type HepG2 cells were used to screen Tox21 libraries for identifying caspase-3/7 activity inducers. Also cytotoxicity of the compounds was tested in parallel by measuring the cell viability using CellTiter-Fluor assay system in the same wells.
# Tox21 Assay Protocol Summary: HepG2 cells were dispensed at 2,000 per well in 5uL of culture medium into white solid bottom 1536-well plates (Corning Life Sciences, Corning, NY) using a Multidrop Combi (Thermo Scientific, Waltham, MA) dispenser. The assay plates were incubated at 37 C and 5% CO2 for 5hr, and then 23nL of compounds dissolved in DMSO and positive control were transferred using a Pintool station ([…], San Diego, CA). The assay plates were incubated at 37C and 5% CO2 for 17hr. For cytotoxicity read, after 16hr incubation at 37C, 1uL CellTiter-Fluor reagent (Promega Corporation, Madison, WI) was added to each well of the assay plates using Flying Reagent Dispenser (FRD, Aurora Discovery, San Diego, CA). After 1hr incubation at 37C and 5% CO2, the fluorescence signal was quantified using a ViewLux plate reader (PerkinElmer, Shelton, CT).
# Potency means the concentration at half of the fitted maximal effect.
Structure (SMILES),Potency,"activity change, negative = cytotoxicity"
O=NO,inactive,–
Cc1ccccc1C(OCCN(C)C)c1ccccc1 (stereo not given),inactive,–
OCCc1ccccc1,inactive,–
O=C1CN(/N=C/c2ccc([N+](=O)[O-])o2)C(=O)N1,48.4 µM (active) and 61.1 µM (active) and 29.8 µM (active),–
O=C1NC(=O)c2ccccc21,inactive,–
NS(=O)(=O)c1cc(C(=O)O)c(NCc2ccco2)cc1Cl,inactive,–
CCCC(CCC)C(=O)O,inactive,–
CCCNC(=O)NS(=O)(=O)c1ccc(Cl)cc1,inactive,–
O=C(O)/C=C\C(=O)O,inactive,–
O=C(O)c1cccc([N+](=O)[O-])c1,inactive,–
Nc1ccc(S(=O)(=O)Nc2nccs2)cc1,inactive,–
Cc1noc(NS(=O)(=O)c2ccc(N)cc2)c1C,inactive,–
O=c1ccc2ccccc2o1,inactive,–
COC(=O)[C@H](Cc1ccccc1)NC(=O)[C@@H](N)CC(=O)O (H-Asp-Phe-OMe),inactive,–
C1N2CN3CN1CN(C2)C3,inactive,–
CC(=O)NS(=O)(=O)c1ccc(N)cc1,inactive,–
Nc1ccc(S(=O)(=O)c2ccc(N)cc2)cc1,inactive,–
O=c1cc[nH]c(=S)[nH]1,inactive,–
CC1(C)[C@@H]2CC[C@@]1(C)C(=O)C2,inactive,–
Oc1ccc(/C=C/c2cc(O)cc(O)c2)cc1,–,-10.6% [at 42.5 µM] (inactive)

Structure (SMILES),Potency,"activity change, negative = cytotoxicity"
Cc1ccc(S(=O)(=O)NC(=O)NN2CCCCCC2)cc1,inactive,–
NC(=O)NC1NC(=O)NC1=O (stereo not given),inactive,–
C/C=C/c1ccc(OC)cc1,inactive,–
Cn1c(=O)c2[nH]cnc2n(C)c1=O,inactive,–
CC(O)CO (stereo not given),inactive,–
Cc1cc(=O)[nH]c(=S)[nH]1,inactive,–
N=C(N)c1ccc(OCCCCCOc2ccc(C(=N)N)cc2)cc1,inactive,–
CC(=O)OCC(COC(C)=O)OC(C)=O,inactive,–
O=C(O)CCCCC(=O)O,inactive,–
Nc1ccc(O)c(C(=O)O)c1,–,-10.2% [at 42.5 µM] (inactive)
CC(C)(Oc1ccc(C2CC2(Cl)Cl)cc1)C(=O)O (stereo not given),inactive,–
CCC1(c2ccccc2)C(=O)NCNC1=O,inactive,–
O=C(O)CS,inactive,–
O=C(O)c1cc(N=Nc2ccc(S(=O)(=O)Nc3ccccn3)cc2)ccc1O,27.4 µM (active) and 48.6 µM (active) and 23.7 µM (active),–
O=C(C1CCCCC1)N1CC(=O)N2CCc3ccccc3C2C1 (stereo not given),inactive,–
CCCCC(CC)COC(=O)/C=C/c1ccc(OC)cc1 (stereo not given),inactive,–
NC(=O)c1cnccn1,inactive,–
CCCN(CCC)S(=O)(=O)c1ccc(C(=O)O)cc1,inactive,–
Cc1ccc(O)cc1,inactive,–
NC(=O)c1ccccc1O,inactive,–
